# USP17 block = human USP17-like deubiquitinase inhibition | 47,000 tested, 6.5% active | inhibition, % at 50 µM | purified USP17, Ub-rhodamine cleavage fluorescence, 3 h
# USP8 block = inhibitors of human USP8 deubiquitinase | 47,000 tested, 4.2% active | P40818 | inhibition, % at 20 µM | purified USP8, Ub-rhodamine cleavage fluorescence, 30 min
# Target sequence (P40818 whole entry, looked up): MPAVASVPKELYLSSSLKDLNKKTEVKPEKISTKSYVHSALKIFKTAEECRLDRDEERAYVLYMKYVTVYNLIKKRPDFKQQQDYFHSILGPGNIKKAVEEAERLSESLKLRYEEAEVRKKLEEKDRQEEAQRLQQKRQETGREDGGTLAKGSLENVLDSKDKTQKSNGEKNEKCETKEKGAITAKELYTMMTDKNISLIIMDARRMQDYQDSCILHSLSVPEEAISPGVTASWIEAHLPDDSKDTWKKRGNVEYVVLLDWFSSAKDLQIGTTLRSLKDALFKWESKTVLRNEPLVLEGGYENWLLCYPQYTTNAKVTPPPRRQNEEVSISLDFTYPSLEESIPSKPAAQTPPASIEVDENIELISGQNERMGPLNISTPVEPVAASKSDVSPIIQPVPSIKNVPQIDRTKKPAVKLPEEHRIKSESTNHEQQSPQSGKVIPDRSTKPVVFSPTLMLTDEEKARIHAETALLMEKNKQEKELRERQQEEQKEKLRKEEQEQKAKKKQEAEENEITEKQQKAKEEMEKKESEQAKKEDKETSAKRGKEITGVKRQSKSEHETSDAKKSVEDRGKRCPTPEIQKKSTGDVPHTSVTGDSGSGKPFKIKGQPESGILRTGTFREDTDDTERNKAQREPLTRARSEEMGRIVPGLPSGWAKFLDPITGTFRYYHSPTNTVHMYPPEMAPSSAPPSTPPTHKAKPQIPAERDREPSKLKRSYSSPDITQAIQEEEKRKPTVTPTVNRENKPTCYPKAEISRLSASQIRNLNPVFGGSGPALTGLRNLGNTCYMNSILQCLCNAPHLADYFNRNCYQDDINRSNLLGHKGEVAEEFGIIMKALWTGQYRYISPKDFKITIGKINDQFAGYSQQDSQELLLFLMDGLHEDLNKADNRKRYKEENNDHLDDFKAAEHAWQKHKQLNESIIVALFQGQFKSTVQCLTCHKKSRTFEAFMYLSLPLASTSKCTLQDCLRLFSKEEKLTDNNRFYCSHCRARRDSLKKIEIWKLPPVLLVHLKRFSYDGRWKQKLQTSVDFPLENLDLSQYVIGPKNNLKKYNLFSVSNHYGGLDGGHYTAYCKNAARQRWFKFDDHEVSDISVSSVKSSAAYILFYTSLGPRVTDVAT
# USP30 inh = blocks human USP30 ubiquitin-rhodamine cleavage; 47,000 tested, 5.3% active; Q70CQ3; purified USP30, Ub-rhodamine cleavage fluorescence; inhibition, % at 25 µM; AID 1645860
# * hit, by the source's call; nt = not tested or not shown. Rows were chosen to be rich in hits. Some 12% of all compounds tested hit in one or more screens of this group. Rule as the data show it: active = inhibition above about 30%; inactive = the rest.
SMILES,USP17 block,USP8 block,USP30 inh
CCN1C[C@H]2CCN(C(=O)c3ccncc3)CC[C@H]2S1(=O)=O,-5.2,-28.3,-0.1
CCn1c(SCC(=O)Nc2ccc(C)c(C)c2)nc(=O)c2c(C)cc(C)nc21,12.3,16.3,16.5
CCn1cc2c(n1)c(=O)n(Cc1ccccc1)c(=O)n2CC(=O)Nc1ccc(C)cc1C,36.2*,92.9*,33.4*
CNC(=O)N1C[C@H]2N(c3ncccn3)CCC[C@@]2(C(=O)NCC2CC2)C1,-2.0,-5.8,7.9
O=C(C1CCCO1)N1CCC2(CC1)COc1ccccc1S(=O)(=O)N(CC1CC1)C2 (configuration not stated),-20.7,-32.5,-17.4
Cc1cc(C2CCCN2C(=O)Cc2c(F)cccc2Cl)on1 (configuration not stated),11.7,15.9,20.0
O=C(O)c1cccnc1N1CCCC1c1ccccc1 (configuration not stated),4.1,46.7*,-15.6
CC12C(=O)N(Cc3ccc(F)cc3)CC(=O)N1CCc1c2[nH]c2ccccc12 (configuration not stated),16.0,14.6,17.0
COc1cc(OC)cc(-c2noc(Cn3c(=O)[nH]c4cc5c(cc4c3=O)OCO5)n2)c1,nt,82.2*,-34.5
Cc1ccc(Cn2ccc(NC(=O)c3cc(-c4ccco4)on3)n2)cc1,30.4*,-60.1,-265.8
CN(C)CCOc1cccc(C(=O)N2CCC3(CC2)CO[C@@H]2c4ccccc4OC(C)(C)[C@H]2C3)c1,-4.6,-6.2,9.9
CC(C)C(=O)N1CCc2cc(-c3csc(NC(=O)CN4CCCCC4)n3)ccc21,-12.5,-61.0,-56.6
Cc1ccc(S(=O)(=O)N2CCN(c3c(C)n(C)c(=O)n(C)c3=O)CC2)cc1C,22.9,16.1,37.1*
CC(=O)c1ccc2[nH]c(C)c(CN3CCCCC3)c(=O)c2c1,2.6,2.1,-31.3
O=C(Cc1nnc(NC(=O)Nc2ccc3c(c2)OCO3)s1)NCc1ccccc1,8.3,48.1*,6.0
CCC(O)CNc1ncnc2c1sc1nc(C)c3c(c12)CC(C)(C)OC3 (configuration not stated),5.5,11.6,-6.8
O=C(NCC(c1cccnc1)N1CCc2ccccc2C1)c1ccc(F)cc1 (configuration not stated),-7.2,8.7,-42.6
O=C(c1cc2cn(C3CC3)cc2s1)N1CCCN(c2ncccn2)CC1,27.7,82.9*,-77.9
Cc1cc(OCC(=O)Nc2c(C)cccc2C)nc(N2CCCCCC2)n1,30.1*,1.8,9.1
Cc1[nH]c(C(=O)NC2CCCCCC2)c(C)c1S(=O)(=O)N1CCCC1,43.0*,38.7*,-34.4
COc1ccc(NC(=O)CCCCn2c(=O)c3ccccc3n(CC(=O)c3ccc(F)cc3)c2=O)cc1,0.9,-267.9,-8.2
CCN(C)C(=O)c1c2c(-c3ccc(OC)cc3)ncnc2n2ccccc12,-109.8,-12.0,-460.5
Cc1ccc(C(=O)Nc2ccc3c(c2)NC(=O)C(C)O3)cc1NC(=O)c1ccco1 (configuration not stated),-0.5,3.7,-7.3
COc1ccc(-c2cc3nc([C@H](C)NC(=O)COc4ccccc4F)nn3cn2)cc1,38.0*,16.7,46.7*
Cc1ccc(NC(=O)COc2ccccc2-c2noc(-c3cccc(F)c3)n2)cc1,17.0,10.4,0.0
SMILES,USP17 block,USP8 block,USP30 inh
Cc1ccc2c(c1)C(=O)NCC1(CCN(C(=O)Cc3ccccc3F)CC1)O2,-13.7,-0.2,-1.2
Brc1ccc(C2=CC(c3cccs3)n3c(nc4ccccc43)N2)s1 (configuration not stated),-14.7,41.6*,-279.3
COc1ccc(-n2nnc(C(=O)N3CCN(c4ccccc4Cl)CC3)n2)cc1,23.1,12.6,33.4*
Cc1ccc2c(C)c(C(=O)Nc3ccc4c(c3)NC(=O)CO4)oc2c1,28.4,-0.4,nt
CCNC(=O)N[C@@H]1C[C@@H](Oc2ccccc2)[C@H](O)[C@H]1N1CCOCC1,4.9,1.7,5.5
CCCOc1ccc(C2C3=C(CC(C)(C)CC3=O)Nc3ccccc3N2C(=O)c2ccccc2)cc1OC (configuration not stated),17.9,8.3,42.4*
CC(C)C[C@H](NC(=O)c1ccc2nc(-n3cccc3)sc2c1)C(=O)NCc1ccco1,-16.9,53.4*,-158.7
Cc1nc(CNC(=O)Cc2ccc(Cl)cc2)cs1,-8.1,0.0,4.5
O=S(=O)(c1ccccc1)c1cnc(-c2ccccc2)nc1Oc1ccc(F)cc1F,15.4,12.5,36.2*
COCCn1c(C)cc(C(=O)CSc2ccc(Cl)cc2)c1C,20.3,16.1,-13.0
CC(C)(C)c1ccc(OCC(=O)Nc2ccc(N3CCCCC3)cc2)cc1,2.8,20.8,-35.2
Cc1cccc(CNC(=O)Cn2cc(-c3nnc(C)o3)c3ccccc32)c1,26.7,13.3,28.9
COc1ccc(-c2cc(C(C)=O)c(C)n2CCC(=O)NC2CCCCCC2)cc1,-7.4,-9.3,-9.6
Cc1ccccc1NC(=O)CNc1ccc(C#N)cc1,-7.4,8.9,-6.8
COc1ccc(OC)c(CC2(NC(=O)c3ccccc3)N=C3C=CC=CN3C2=O)c1 (configuration not stated),21.7,26.5,30.2*
Cc1cc(F)ccc1NS(=O)(=O)c1ccccc1C(F)(F)F,3.8,6.6,13.8
Cc1noc(C)c1CN1CCC(NC(=O)C2CCC2)C1 (configuration not stated),1.2,9.9,7.9
CCc1ccc(NS(=O)(=O)c2cc(-c3[nH]ncc3C(=O)N3CCCCC3)oc2C)cc1,22.2,9.8,41.5*
CC(Oc1ccccc1Cl)C(=O)Nc1nonc1-c1ccccc1 (configuration not stated),16.4,33.0*,27.5
COc1ccc(OC)c(CN2CCC3(CC2)CN(C(C)=O)Cc2ccccc2O3)c1,-20.5,-18.4,-7.3
CC1=C(C(=O)N2CCCCC2)C(c2cccs2)n2c(nc3ccccc32)N1 (configuration not stated),-19.3,-4.5,-85.4
Cc1ccnc(Nc2nc(C)c(C(=O)NC3CCCC3)s2)c1,31.3*,23.9,-10.4
CCn1cc(-c2cc(C(=O)N3C[C@@H]4C[C@@]5(C)[C@H](CCC[C@@H]35)N4C(C)=O)on2)cn1,-16.5,-19.9,-11.6
COCCN1C[C@H]2CCN(C(=O)c3ccccn3)CC[C@H]2S1(=O)=O,-25.6,-190.6,0.4
CN(C)c1ccc(CN2CCOC[C@H]2c2ncc(-c3cccnc3)[nH]2)cc1,-66.2,33.3*,-37.8
SMILES,USP17 block,USP8 block,USP30 inh
Cc1nc2c(nnn2C[C@H]2CCCN2C(=O)c2ccc(F)cc2)c(=O)[nH]1,-0.2,-0.6,-5.4
CC(C)c1ccc(NC(=O)c2cc3ncc(Br)cn3n2)cc1,51.6*,61.1*,-37.5
Cc1ccc(-n2nnc(C(=O)NCC3CCCO3)c2N)cc1Cl (configuration not stated),4.6,3.4,18.0
CC(=O)N(C)C1CCC2(CC1)CN(Cc1ccc3c(c1)OCCO3)Cc1ccccc1O2 (configuration not stated),-20.5,-19.5,-19.3
Cc1ccc(-n2c(=O)n(CC(=O)N3CCN(C4CCN(C)CC4)CC3)c3cccnc32)cc1,-37.3,-18.7,-95.8
COc1ccc(S(=O)(=O)N(Cc2cccnc2)Cc2cc3ccccc3[nH]c2=O)cc1,-20.9,-36.9,-25.8
c1cncc(-c2nc(N3CCc4ccccc4C3)c3c4c(sc3n2)CCCC4)c1,1.2,10.1,6.0
Cc1ccc(-c2csc(-n3ncc(C(=O)N4CCN(C(=O)Nc5cccc6ccccc56)C(C)C4)c3C(C)C)n2)cc1 (configuration not stated),62.8*,80.5*,-52.5
COc1cccc(NC(=O)C2CCN(C(=O)c3cc(-c4cccnc4)n[nH]3)CC2)c1,0.0,12.3,9.1
Cc1ccc(S(=O)(=O)c2cn(CC(=O)Nc3ccccc3)c3nc(C)ccc3c2=O)cc1,-15.9,11.0,-89.4
COc1cccc(C(=O)Nc2ncc3c(n2)CC(c2cccc(Cl)c2)CC3=O)c1 (configuration not stated),-3.6,4.9,-17.3
CC1(C2CCN(C(=O)c3ccc(Cl)cc3)CC2)NC(=O)NC1=O (configuration not stated),nt,27.8,26.1
Cc1cc(C)cc(C(=O)OCc2cc(=O)oc3cc(C)ccc23)c1,0.1,2.1,-14.7
